From ChEMBL document CHEMBL3988442, “University of Dundee, Small-Polar-MMV Screening Library” (2021)
For some assays here: Potency and affinity values are given separately.

Key:
Design in all cases: scale not given: direction of the effect not stated beside the values
[1] = target: Protein translocase subunit SecA (Escherichia coli (strain K12)) (UniProt P10408); experiment: Assay to Identify E. coli SecA ATPase Inhibitors; type: functional; settings: 30 µM
[2] = target: T1, Ubiquitin-activating enzyme e1, putative (Leishmania donovani (strain BPK282A1)) (UniProt E9BSI1); experiment: Leishmania donovani Ubiquitin Activating Enzyme (LdE1); type: functional; settings: 30 µM
T1 sequence (whole entry): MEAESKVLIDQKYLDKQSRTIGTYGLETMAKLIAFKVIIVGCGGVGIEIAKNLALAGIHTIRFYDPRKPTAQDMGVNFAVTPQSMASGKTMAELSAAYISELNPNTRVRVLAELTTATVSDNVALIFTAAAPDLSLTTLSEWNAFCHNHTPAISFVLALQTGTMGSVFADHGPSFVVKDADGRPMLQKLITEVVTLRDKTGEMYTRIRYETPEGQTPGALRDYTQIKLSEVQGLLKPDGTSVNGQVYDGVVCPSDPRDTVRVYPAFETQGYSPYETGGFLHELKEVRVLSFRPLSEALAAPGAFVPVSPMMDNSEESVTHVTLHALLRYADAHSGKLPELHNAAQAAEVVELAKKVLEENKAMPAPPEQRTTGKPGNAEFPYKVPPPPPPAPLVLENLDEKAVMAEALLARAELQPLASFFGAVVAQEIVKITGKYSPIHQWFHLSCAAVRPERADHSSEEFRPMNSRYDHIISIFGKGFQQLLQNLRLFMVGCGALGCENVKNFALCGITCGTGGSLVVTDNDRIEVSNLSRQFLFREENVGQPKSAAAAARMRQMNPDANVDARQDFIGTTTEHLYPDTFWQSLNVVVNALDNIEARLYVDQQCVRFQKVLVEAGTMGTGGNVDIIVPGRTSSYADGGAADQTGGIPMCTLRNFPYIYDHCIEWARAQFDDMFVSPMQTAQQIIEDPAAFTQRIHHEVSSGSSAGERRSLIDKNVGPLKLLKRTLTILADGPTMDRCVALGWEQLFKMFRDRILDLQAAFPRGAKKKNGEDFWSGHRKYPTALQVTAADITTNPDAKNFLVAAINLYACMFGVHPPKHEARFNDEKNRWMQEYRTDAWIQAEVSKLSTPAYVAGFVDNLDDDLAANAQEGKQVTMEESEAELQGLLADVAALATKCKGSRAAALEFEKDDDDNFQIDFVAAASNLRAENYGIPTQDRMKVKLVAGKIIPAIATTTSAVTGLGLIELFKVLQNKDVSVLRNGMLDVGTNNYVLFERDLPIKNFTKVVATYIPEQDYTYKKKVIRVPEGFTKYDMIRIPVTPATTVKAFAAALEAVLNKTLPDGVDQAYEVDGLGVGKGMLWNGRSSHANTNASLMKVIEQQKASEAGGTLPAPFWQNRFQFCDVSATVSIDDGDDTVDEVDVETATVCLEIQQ

[3] = target: AMP-activated protein kinase, AMPK (Homo sapiens) (UniProt P54646+O43741+P54619+Q9UGJ0+Q9Y478+Q13131+Q9UGI9); experiment: AMP-dependent Kinase enzyme assay. An in vitro enzyme assay that detects ADP turnover that is directly proportional to AMPK activity. This uses naive AMPK that is activated during the assay with MK-8722; type: functional; settings: 30 µM
[4] = target: Sialic acid-binding Ig-like lectin 9 (Homo sapiens) (UniProt Q9Y336); experiment: Hs-Siglec9 ALPHAscreen SOP 20170721; settings: 10 µM
Sialic acid-binding Ig-like lectin 9 (Homo sapiens), sequence (Q9Y336 whole entry): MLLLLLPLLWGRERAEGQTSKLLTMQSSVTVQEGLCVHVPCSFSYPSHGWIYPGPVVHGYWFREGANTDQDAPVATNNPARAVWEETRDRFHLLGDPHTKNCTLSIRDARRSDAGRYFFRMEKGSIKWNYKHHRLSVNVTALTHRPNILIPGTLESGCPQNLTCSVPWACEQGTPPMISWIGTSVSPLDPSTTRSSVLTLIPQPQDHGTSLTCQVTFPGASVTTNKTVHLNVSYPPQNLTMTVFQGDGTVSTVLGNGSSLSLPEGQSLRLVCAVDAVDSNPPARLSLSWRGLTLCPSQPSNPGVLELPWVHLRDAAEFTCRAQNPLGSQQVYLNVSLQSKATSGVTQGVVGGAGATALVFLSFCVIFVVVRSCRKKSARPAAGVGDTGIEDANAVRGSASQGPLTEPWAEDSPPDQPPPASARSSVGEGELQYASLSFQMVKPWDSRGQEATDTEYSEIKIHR

Trypanosoma cruzi = experiment: Trypanosoma cruzi phosphomannomutase and mannose-1-phosphate guanylyltransferase assay; type: functional; settings: 10 µM
[5] = target: T2, Arginase-2, mitochondrial (Homo sapiens) (UniProt P78540); experiment: in vitro enzyme assay to detect the production of urea directly proportional to the activity of Arginase II; type: functional; settings: 33.3 µM; further: in the data most compounds retested in dose-response had high values
T2 sequence (whole entry): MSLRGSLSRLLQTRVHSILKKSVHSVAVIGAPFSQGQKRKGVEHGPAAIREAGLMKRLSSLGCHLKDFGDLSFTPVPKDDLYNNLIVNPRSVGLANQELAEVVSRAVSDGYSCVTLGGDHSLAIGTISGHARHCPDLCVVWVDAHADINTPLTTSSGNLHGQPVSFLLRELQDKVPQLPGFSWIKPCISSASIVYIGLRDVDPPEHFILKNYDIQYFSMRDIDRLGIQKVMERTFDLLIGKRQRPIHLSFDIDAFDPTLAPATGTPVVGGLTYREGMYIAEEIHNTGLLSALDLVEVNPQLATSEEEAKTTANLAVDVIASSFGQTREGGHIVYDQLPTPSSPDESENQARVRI

[6] = target: T3, Proteasome subunit beta (Trypanosoma cruzi) (UniProt O96673); experiment: Trypanosoma cruzi proteasome chymotrypsin-like activity (TcProtChymo) assay.; further: in the data most compounds retested in dose-response had high values; type: functional; settings: 9.37 µM
T3 sequence (whole entry): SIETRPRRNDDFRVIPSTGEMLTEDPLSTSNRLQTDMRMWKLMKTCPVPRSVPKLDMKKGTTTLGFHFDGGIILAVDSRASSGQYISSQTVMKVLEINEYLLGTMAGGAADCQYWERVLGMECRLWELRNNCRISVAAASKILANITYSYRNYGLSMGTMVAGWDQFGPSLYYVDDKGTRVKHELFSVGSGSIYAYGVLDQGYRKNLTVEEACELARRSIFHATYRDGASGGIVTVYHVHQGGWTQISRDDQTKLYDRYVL

Homo sapiens = species: Homo sapiens; experiment: To identify inhibition of the IFN signalling (Jak-Stat) pathway via expression of an eGFP reporter gene under the control of an IFN-stimulated response element (ISRE) containing MxA promoter.; type: functional; settings: 30 µM
[7] = target: T4, Tyrosyl-tRNA synthetase, putative (Trypanosoma cruzi (strain CL Brener)) (UniProt Q4DSP6); experiment: Trypanosoma cruzi tyrosyl tRNA synthetase (TcYRS) _High Tyrosine SOP; type: functional; settings: 30 µM; further: in the data most compounds retested in dose-response had high values
T4 sequence (whole entry): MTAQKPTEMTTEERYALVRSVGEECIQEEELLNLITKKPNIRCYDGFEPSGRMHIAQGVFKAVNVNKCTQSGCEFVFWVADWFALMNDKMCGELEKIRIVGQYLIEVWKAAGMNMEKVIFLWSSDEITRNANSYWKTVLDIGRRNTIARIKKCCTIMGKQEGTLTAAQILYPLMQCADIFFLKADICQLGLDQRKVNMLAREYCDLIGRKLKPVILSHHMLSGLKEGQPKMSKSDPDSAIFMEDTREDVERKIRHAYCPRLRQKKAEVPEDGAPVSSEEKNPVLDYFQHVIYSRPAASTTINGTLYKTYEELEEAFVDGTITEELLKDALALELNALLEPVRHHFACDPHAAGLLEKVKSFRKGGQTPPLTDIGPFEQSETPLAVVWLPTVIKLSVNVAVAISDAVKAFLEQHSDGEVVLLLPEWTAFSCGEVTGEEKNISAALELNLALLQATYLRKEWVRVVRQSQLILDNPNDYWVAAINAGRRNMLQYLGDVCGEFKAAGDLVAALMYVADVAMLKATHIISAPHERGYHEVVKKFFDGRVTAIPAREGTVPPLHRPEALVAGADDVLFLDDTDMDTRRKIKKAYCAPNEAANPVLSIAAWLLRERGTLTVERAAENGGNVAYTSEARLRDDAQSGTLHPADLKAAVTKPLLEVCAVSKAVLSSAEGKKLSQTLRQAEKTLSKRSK

[8] = target: T4, Tyrosyl-tRNA synthetase, putative (Trypanosoma cruzi (strain CL Brener)); experiment: Trypanosoma cruzi tyrosyl tRNA synthetase (TcYRS) SOP; type: functional; settings: 30 µM
[9] = target: Chromo domain-containing protein 1 (Saccharomyces cerevisiae (strain ATCC 204508 / S288c) (Baker's yeast)) (UniProt P32657); experiment: ScCHD-1 Enzyme Inhibition Assay; type: functional; settings: 30 µM; further: in the data most compounds retested in dose-response had high values
Chromo domain-containing protein 1 (Saccharomyces cerevisiae (strain ATCC 204508 / S288c) (Baker's yeast)), sequence (P32657 whole entry, the tested form may be a part): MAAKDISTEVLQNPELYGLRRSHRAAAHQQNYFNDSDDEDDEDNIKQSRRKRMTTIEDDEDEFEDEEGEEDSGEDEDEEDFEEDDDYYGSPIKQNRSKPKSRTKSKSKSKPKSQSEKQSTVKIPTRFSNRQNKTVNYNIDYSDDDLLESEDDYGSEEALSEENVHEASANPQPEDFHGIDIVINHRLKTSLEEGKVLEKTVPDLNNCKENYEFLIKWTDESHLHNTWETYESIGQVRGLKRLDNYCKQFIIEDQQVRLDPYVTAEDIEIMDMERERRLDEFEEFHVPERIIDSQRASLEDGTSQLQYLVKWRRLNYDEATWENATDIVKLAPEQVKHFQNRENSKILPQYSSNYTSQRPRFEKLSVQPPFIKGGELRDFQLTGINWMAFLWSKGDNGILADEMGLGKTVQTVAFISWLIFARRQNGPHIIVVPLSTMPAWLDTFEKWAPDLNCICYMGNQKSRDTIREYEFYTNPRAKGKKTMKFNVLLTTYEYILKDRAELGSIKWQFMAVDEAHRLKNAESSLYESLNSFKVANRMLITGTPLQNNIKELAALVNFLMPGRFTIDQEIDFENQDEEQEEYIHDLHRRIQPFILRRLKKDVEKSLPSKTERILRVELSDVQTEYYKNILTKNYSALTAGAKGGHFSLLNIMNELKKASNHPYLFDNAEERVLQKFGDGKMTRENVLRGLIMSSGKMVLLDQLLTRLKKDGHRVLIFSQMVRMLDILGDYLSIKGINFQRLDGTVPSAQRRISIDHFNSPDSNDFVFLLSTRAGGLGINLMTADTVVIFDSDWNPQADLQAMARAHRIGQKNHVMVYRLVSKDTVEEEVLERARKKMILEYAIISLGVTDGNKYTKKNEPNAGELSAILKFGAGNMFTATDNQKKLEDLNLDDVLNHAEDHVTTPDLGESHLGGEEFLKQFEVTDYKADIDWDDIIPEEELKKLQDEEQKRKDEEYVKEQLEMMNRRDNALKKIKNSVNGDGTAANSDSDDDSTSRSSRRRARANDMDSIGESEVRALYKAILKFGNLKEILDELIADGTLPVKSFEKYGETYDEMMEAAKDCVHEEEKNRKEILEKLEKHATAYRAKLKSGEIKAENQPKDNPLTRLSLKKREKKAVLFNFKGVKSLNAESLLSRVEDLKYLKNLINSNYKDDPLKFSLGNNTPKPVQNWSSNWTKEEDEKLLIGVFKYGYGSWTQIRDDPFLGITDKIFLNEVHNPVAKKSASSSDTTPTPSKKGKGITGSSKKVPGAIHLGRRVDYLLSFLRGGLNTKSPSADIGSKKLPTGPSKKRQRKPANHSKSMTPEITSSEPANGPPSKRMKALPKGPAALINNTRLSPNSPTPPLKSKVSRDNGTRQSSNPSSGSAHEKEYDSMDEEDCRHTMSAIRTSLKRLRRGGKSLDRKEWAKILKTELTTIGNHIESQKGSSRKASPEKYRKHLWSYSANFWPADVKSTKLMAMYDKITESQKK

Protein translocase subunit SecA (Escherichia coli (strain K12)), sequence (P10408 whole entry): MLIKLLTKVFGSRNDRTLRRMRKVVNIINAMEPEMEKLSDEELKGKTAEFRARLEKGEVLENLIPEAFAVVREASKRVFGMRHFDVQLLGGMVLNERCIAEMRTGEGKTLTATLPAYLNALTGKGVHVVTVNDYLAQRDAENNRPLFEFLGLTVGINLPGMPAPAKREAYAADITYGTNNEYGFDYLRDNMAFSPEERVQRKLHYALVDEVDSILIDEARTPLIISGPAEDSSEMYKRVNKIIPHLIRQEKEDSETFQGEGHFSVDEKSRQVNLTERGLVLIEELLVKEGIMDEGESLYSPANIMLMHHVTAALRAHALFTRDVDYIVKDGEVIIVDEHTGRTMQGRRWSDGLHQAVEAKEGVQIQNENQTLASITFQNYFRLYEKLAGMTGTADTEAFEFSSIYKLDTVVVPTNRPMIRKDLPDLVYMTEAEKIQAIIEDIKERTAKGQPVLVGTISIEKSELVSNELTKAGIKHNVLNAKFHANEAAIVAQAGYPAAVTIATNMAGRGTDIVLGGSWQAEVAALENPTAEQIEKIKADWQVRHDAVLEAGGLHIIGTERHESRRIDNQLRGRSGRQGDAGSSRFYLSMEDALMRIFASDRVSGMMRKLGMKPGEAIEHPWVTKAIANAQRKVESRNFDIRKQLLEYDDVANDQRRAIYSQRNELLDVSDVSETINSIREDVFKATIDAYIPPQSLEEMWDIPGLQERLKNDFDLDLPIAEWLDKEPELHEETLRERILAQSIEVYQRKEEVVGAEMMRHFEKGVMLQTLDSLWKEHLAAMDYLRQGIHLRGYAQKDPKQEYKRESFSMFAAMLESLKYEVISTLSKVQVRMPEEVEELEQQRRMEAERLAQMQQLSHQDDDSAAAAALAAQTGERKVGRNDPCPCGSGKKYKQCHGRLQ

SMILES | Percent Effect [1] | Percent Effect [2] | Percent Effect [3] | Percent Effect [4] | Percent Effect (Trypanosoma cruzi) | Percent Effect [5] | Percent Effect [6] | Percent Effect (Homo sapiens) | Percent Effect [7] | Percent Effect [8] | Percent Effect [9]
Cc1ccc(S(=O)(=O)N2C[C@H]3C[C@H](NC(=O)c4ccn(C)n4)[C@H]3C2)cc1 | -7.65% | 17.6% | -0.91% | 4.49% | -0.395% | -3.48% | 9.36% | 16.8% | 2.15% | 9.09% | -25.8%
CN1CCCCC1c1ncc2c(n1)CCN(Cc1ccccc1Cl)C2 (stereo unspecified) | 1.96% | -13.3% | 4.6% | 2.83% | 3.74% | 2.56% | 18.9% | -3.83% | 19.1% | 14.1% | 1.52%
Cc1cc(NC(=O)Cn2cc(C#N)c(=O)c3cc(Br)ccc32)no1 | -5.99% | -45.3% | -1.25% | 3.63% | -1.27% | -9.9% | 13.8% | 19.5% | -14.8% | -60.5% | 80.7%
Cc1csc(NC(=O)CN(C)CC2CCCN2c2cccnn2)n1 (stereo unspecified) | -4.27% | 0% | -8.12% | 2.96% | -6.05% | 5.42% | 15.5% | 9.4% | 11.9% | 8.54% | -4.21%
NC(=O)C1(c2cnccn2)CCCN1Cc1cc2ccccc2o1 (stereo unspecified) | -2.52% | 6.76% | 11.2% | 3.94% | -1.78% | -2.09% | 14.2% | 1.46% | 9.68% | 16.9% | -6.96%
Cn1cc(-c2cnc(N3CCOCC3)nc2)cc1C(=O)N1CCOCC1 | -2.41% | 13.3% | 7.42% | 1.64% | -0.984% | 2.56% | 1.32% | 23.2% | 6.38% | 14.1% | -9.55%
COCC1c2nnn(CC3CC3)c2CCN1C(=O)Cc1cccs1 (stereo unspecified) | 1.82% | 2.7% | -8.03% | 6.62% | 4.59% | 13.7% | 17.2% | 7.37% | 4.3% | -58% | -3.81%
O=C(NCCN1CCOCC1)c1ccc(-n2ccc3ccccc32)s1 | -2.64% | 10.4% | 4.76% | -1.07% | 1.08% | -3.23% | 8.01% | 28.5% | 3.17% | 11.5% | -7.3%
CN1CCN(CCCNC(=O)c2cc(Cl)c3c(c2)OCO3)CC1 | 0.405% | 9.72% | -11.6% | 9.36% | 3.6% | 10.6% | 27% | -22.6% | 3.16% | 15.4% | -2.83%
CN(C)S(=O)(=O)c1ccc(CN2CCCC2CO)o1 (stereo unspecified) | -4.59% | 0% | -2.33% | 10.6% | -0.84% | -2.88% | -3.3% | 11.2% | 4.43% | 3.7% | 1.24%
Cc1cccc(NS(=O)(=O)c2cc(C(=O)O)oc2C)c1Cl | -6.42% | 0% | 0.702% | 9.91% | 6.18% | -4.27% | 0.338% | 3.85% | 1.94% | 9.76% | -7.97%
C=C1c2ccccc2C(=O)N1CCC(=O)N1CCNC(=O)C1 | -2.89% | 15.8% | -1.19% | 3.39% | -2.07% | 6.51% | 29.6% | -7.94% | 6.37% | 17.1% | -3.42%
O=C1N(c2ccccc2)Cc2nc(=O)[nH]n21 | -6.16% | 9.33% | -6.52% | 1.33% | 1.38% | -3.35% | 12.2% | 8.42% | 4.23% | 10.3% | -10.1%
COCCN(C)C(=O)Nc1ccc2c(ccn2CCOC)c1 | -6.84% | 28.9% | -12.8% | 0.86% | 6.33% | -1.18% | -0.0959% | 1.75% | 4.25% | 13% | -17.1%
CCn1ncnc1C(C)NC(=O)C1CCN(C(=O)COC)CC1 (stereo unspecified) | -7.01% | 8.11% | -1.09% | 0.673% | -0.489% | 4.22% | 9.19% | 1.26% | 10.8% | 18.5% | -2.43%
CCN1CCn2c(C)cnc2C12CCN(C(=O)CC(C)C)CC2 | -1.23% | 10.7% | 6.38% | -1.92% | -4.83% | -59% | 18.1% | 1.06% | 0% | 5% | -5.61%
